In PubChem BioAssay (NCI):
This is part of a sample that, as a whole, favours compounds with a hit. Of some 79,000 tested, about 15% had one in any assay. Rule as the data show it: active = growth inhibition above about 70%; inactive = the rest. Where a SMILES comes first, the peptide text is derived from it. The star is where a group is joined. Boc = CC(C)(C)OC(=O)*

What was measured:
[1] = NCI Yeast Anticancer Drug Screen. Data for the rad50 strain (AID 155);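 also: 0% = growth of vehicle-only cultures of the same strain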; conditions: S. cerevisiae rad50 strain growth inhibition; at 50.0 µM; stronger effect = higher value
Outline: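 Genetically altered yeast (DNA repair pathway); compound treatment; growth inhibition vs vehicle ctrl.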

[2] = NCI Yeast Anticancer Drug Screen. Data for the mec2-1 strain (AID 157); conditions: S. cerevisiae mec2-1 strain, at 50.0 µM, stronger effect = higher value
Outline: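 Mutant yeast (mec2-1) grown with compound; growth inhibition relative to vehicle control reported.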

[3] = NCI Yeast Anticancer Drug Screen. Data for the sgs1 mgt1 strain (AID 161);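 also: 0% = growth of cultures given vehicle only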; conditions: S. cerevisiae sgs1 mgt1 strain, at 50.0 µM, stronger effect = higher value
Outline: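 Growth of a repair-deficient yeast mutant was monitored after compound treatment and expressed as inhibition relative to vehicle-treated cultures.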

[4] = NCI Yeast Anticancer Drug Screen. Data for the cln2 rad14 strain (AID 165);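 also: 0% = growth equal to vehicle treated cultures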; conditions: S. cerevisiae cln2 rad14 strain, at 50.0 µM, stronger effect = higher value
Outline: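 Readout is yeast growth inhibition versus vehicle-treated controls, using a strain with cln2 and rad14 alterations exposed to compound.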

[5] = NCI Yeast Anticancer Drug Screen. Data for the bub3 strain (AID 167); conditions: S. cerevisiae bub3 mutant strain, at 50.0 µM, stronger effect = higher value
Outline: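 Yeast carrying a defined mutation is treated with each compound, and growth is compared with that of vehicle-exposed cells to give inhibition.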

[6] = NCI Yeast Anticancer Drug Screen. Data for the mlh1 rad18 strain (AID 175); conditions: S. cerevisiae mlh1 rad18 strain growth inhibition; at 50.0 µM; stronger effect = higher value
Outline: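 Genetically defined yeast (DNA repair-deficient) exposed to compounds; growth inhibition determined relative to vehicle.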

Measured: growth inhibition

C=Cc1ccc(S(N)(=O)=O)cc1
inactive: [1] -7.45% | [2] 15.4% | [3] -7.55% | [4] -16.6% | [5] -12.7% | [6] -2.25%

N#CCCN(CCC#N)c1ccc(CC2C(=O)N(c3cccc(S(=O)(=O)O)c3)N=C2C(=O)O)cc1 (stereo not given)
inactive: [1] -19.4% | [2] -26.8% | [3] -23.1% | [4] 6.65% | [5] -15.9% | [6] -32.1%

O=C1c2ccccc2C(=O)c2c(Nc3ccc4c5c(cccc35)C(=O)c3ccccc3-4)cccc21
inactive: [1] 23.1% | [2] 6.25% | [3] -14.2% | [4] -31.7% | [5] -8.4% | [6] 13.2%

COc1ccc(Cc2cc(N=O)c(OC)cc2O)cc1
inactive: [1] -12.4% | [2] -7.3% | [3] 1.15% | [4] -21.5% | [5] -3.6% | [6] -10.7%

CCN(CC)c1ccc2cc(C(=O)Nc3nc(C45CC6CC(CC(C6)C4)C5)cs3)c(=O)oc2c1
inactive: [1] -17.4% | [2] -25.9% | [3] -16.9% | [4] -17.6% | [5] -13.9% | [6] -16.1%

CCCCCCCCCCCCCCCCC1=C(C(=O)OC)NC(N)=NC1O (stereo not given)
inactive: [1] 29% | [2] 0.25% | [3] -20.8% | [4] -10.1% | [5] 4.7% | [6] 22.1%

Cc1cc(C(O)CCCc2ccccc2)cc(C)c1O (stereo not given)
inactive: [1] 37.6% | [2] 6.4% | [3] 3.7% | [4] 34.4% | [5] 42% | [6] 5.1%

CC(N)C(=O)NC(C(=O)NC1C(O)OC(CO)C(O)C1O)C(C)C (stereo not given)
inactive: [1] 6.1% | [2] -17.2% | [3] -17.4% | [4] 7.95% | [5] 7.1% | [6] -5.75%

CC(=O)OCC(OC(C)=O)C1OC2OC(C)(C)OC2C1OS(C)(=O)=O (stereo not given)
inactive: [1] 15.2% | [2] 10.3% | [3] 17.6% | [4] -27.6% | [5] 28.6% | [6] 4.95%

NS(=O)(=O)c1cc(Br)ccc1Br
inactive: [1] 8.2% | [2] 12.9% | [3] -0.35% | [4] 39.6% | [5] 17.6% | [6] -7.65%

CN1CCN=C(C(=O)O)C=C1c1ccccc1O
inactive: [1] 28.9% | [2] 26.7% | [3] 26.7% | [4] -28.2% | [5] -2.4% | [6] 11.9%

CCOC(=O)NC(Nc1ccc(OC(F)(F)F)cc1)(C(F)(F)F)C(F)(F)F
inactive: [1] -8.7% | [2] -8.2% | [3] -39.1% | [4] -1.25% | [5] -19.9% | [6] -0.3%

COC(=O)C1CCCN1C(=O)c1ccccc1 (stereo not given)
inactive: [1] 3.6% | [2] -0.4% | [3] -16.2% | [4] -36.8% | [5] -5% | [6] 11.6%

Cc1ccc(NC(Nc2ccc(C)c(Cl)c2)C(Cl)(Cl)Cl)cc1Cl
inactive: [1] 9.65% | [2] -24% | [3] -5.7% | [4] -7.7% | [5] 5.75% | [6] -15.3%

CC(C)CC(NC(=O)C(CCC(=O)O)NC(=O)CNC(=O)CNC(=O)C(CO)NC(=O)C(CC(C)C)NC(=O)C(NC(=O)C(CO)NC(=O)C(C)NC(=O)C(CCCNC(=N)N)NC(=O)C(C)NC(=O)CN)C(C)C)C(=O)NC(CC(=O)O)C(=O)NC(CCCNC(=N)N)C(=O)NC(Cc1c[nH]c2ccccc12)C(=O)NC(Cc1ccc(O)cc1)C(N)=O (stereo not given) (H-GARASVLSGGELDRWY-NH2; configuration not given here)
inactive: [1] 21.4% | [2] -7.15% | [3] 3.25% | [4] 8.4% | [5] -5.85% | [6] 11.7%

CC1(C)OCC(C(O)C2OC(C)(C)OC2/C=N\O)O1 (stereo not given)
inactive: [1] -3.9% | [2] -18% | [3] -0.2% | [4] -0.5% | [5] -1.45% | [6] -17%

[Cl][Pt+2][Cl].[NH-]C1CCCC1[NH-] (stereo not given)
inactive: [1] 13.8% | [2] 9% | [3] 20.9% | [4] 3.8% | [5] 21.9% | [6] 36.8%

CC(C)C(NC(=O)OC(C)(C)C)C(=O)N1CCCC1C(=O)O (stereo not drawn) (Boc-Val-Pro-OH; configuration not given here)
inactive: [1] 11.8% | [2] -1.5% | [3] 18% | [4] 3.3% | [5] 2.3% | [6] 5.65%

O=C(Nc1ccc(Cl)cc1)Nc1nnc2nc(C(C(=O)c3cccs3)c3nc4nnc(NC(=O)Nc5ccc(Cl)cc5)n4[nH]c3=O)c(=O)[nH]n12
inactive: [1] 1.55% | [2] 12.2% | [3] 0.1% | [4] 15.8% | [5] 0.05% | [6] -13.8%

O=C(NCCCl)Oc1ccccc1
inactive: [1] 6.85% | [2] -15.5% | [3] -7.95% | [4] -0.1% | [5] -4.9% | [6] -9.1%
